Data as given in PubChem BioAssay AID1159580 (chemical genetic matrix, 2015).
Values joined by “and” are separate entries in the source; they are usually repeats but may differ in a detail not shown here. Equal values may be shown once. About 2,000 (36%) of roughly 5,500 compounds were called active. Another 18% or so got no clear call; they are omitted. Rule as the data show it: active = normalized growth mostly below about 0.91 (no sharp cut-off); inconclusive = no clear call, values can overlap the other calls; inactive = mostly above about 0.92. Some of the results follow.

Experiment: chemical genetic growth profiling, strain panel (AID 1159580);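 also: tested at 20 µM; growth read once vehicle control cultures reached saturation at 30 °C; 1 = growth at the plate median or of vehicle wells; lower values mean less growth of the strain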
Conditions: S. cerevisiae deletion strains, growth OD

Measured: normalized growth

O=C(O)C1CCCNC1 (stereo not given)
inactive: locus YAL013W, strain DEP1, hits give low values 1 | locus YAL021C, strain ccr4, hits give low values 1.01 | locus YAL026C, strain drs2, hits give low values 1.02 | locus YAL030W, strain snc1, hits give low values 1.02 | locus YAL040C, strain CLN3, hits give low values 1 | locus YBL061C, strain skt5, hits give low values 1.02 | locus YBR009C, strain hhf1, hits give low values 1.01 | locus YBR021W, strain FUR4, hits give low values 0.999 | locus YBR023C, strain chs3, hits give low values 1.01 | locus YBR171W, strain sec66, hits give low values 1.03 | locus YBR229C, strain ROT2, hits give low values 1.01 | locus YBR231C, strain swc5, hits give low values 1.01 | locus YBR279W, strain paf1, hits give low values 1.01 | locus YCL011C, strain gbp2, hits give low values 1.01 | locus YCL016C, strain dcc1, hits give low values 1.01 | locus YCL029C, strain bik1, hits give low values 1.04 | locus YCL061C, strain MRC1 (second series), hits give low values 1 | locus YCL061C, strain MRC1, hits give low values 1.02 | locus YCL069W, strain vba3, hits give low values 1.02 | locus YCR088W, strain abp1, hits give low values 1.02 | locus YDL005C, strain med2, hits give low values 1.02 | locus YDL035C, strain GPR1, hits give low values 1.01 | locus YDL040C, strain nat1, hits give low values 1.02 | locus YDL074C, strain BRE1, hits give low values 1.03 | locus YDL101C, strain DUN1, hits give low values 1.01 | locus YDL134C, strain PPH21, hits give low values 1.01 | locus YDL185W, strain tfp1, hits give low values 1.01 | locus YDL192W, strain arf1, hits give low values 1.03 | locus YDR001C, strain nth1, hits give low values 1.02 | locus YDR069C, strain doa4, hits give low values 1.02 | locus YDR101C, strain arx1, hits give low values 1.02 | locus YDR137W, strain rgp1, hits give low values 1.02 | locus YDR150W, strain NUM1, hits give low values 1.01 | locus YDR159W, strain sac3, hits give low values 1.02 | locus YDR162C, strain NBP2, hits give low values 1.01 | locus YDR195W, strain ref2 0.991 | locus YDR297W, strain sur2, hits give low values 1.02 | locus YDR318W, strain mcm21, hits give low values 1.03 | locus YDR334W, strain swr1, hits give low values 1.02 | locus YDR335W, strain msn5, hits give low values 1.02 | locus YDR388W, hits give low values 1.02 | locus YDR392W, strain spt3, hits give low values 1.03 | locus YDR502C, strain sam2, hits give low values 1.01 | locus YEL003W, strain gim4, hits give low values 1.03 | locus YEL037C, strain rad23, hits give low values 1.02 | locus YEL061C, strain CIN8 (second series), hits give low values 1.02 | locus YEL061C, strain CIN8, hits give low values 1.01 | locus YER002W, strain NOP16, hits give low values 1.02 | locus YER015W, strain faa2, hits give low values 1.02 | locus YER016W, strain bim1, hits give low values 1.01 | locus YER110C, hits give low values 1.02 | locus YER111C, strain swi4, hits give low values 1.02 | locus YER155C, strain BEM2 (second series), hits give low values 1.02 | locus YER155C, strain BEM2, hits give low values 1 | locus YER167W, strain BCK2, hits give low values 1.02 | locus YFR010W, strain ubp6, hits give low values 1.02 | locus YGL078C, strain dbp3, hits give low values 1.02 | locus YGL086W, strain mad1, hits give low values 0.999 | locus YGL167C, strain pmr1, hits give low values 1.01 | locus YGL173C, strain kem1, hits give low values 1.02 | locus YGL227W, strain vid30, hits give low values 1.02 | locus YGL240W, strain doc1, hits give low values 1.02 | locus YGL248W, strain PDE1, hits give low values 1.01 | locus YGL253W, strain hxk2, hits give low values 1.02 | locus YGR078C, strain PAC10, hits give low values 1.02 and 1.01 | locus YGR135W, strain pre9, hits give low values 1.03 | locus YGR229C, strain SMI1, hits give low values 0.999 | locus YGR252W, strain gcn5, hits give low values 1.01 | locus YHR013C, strain ard1, hits give low values 1.04 | locus YHR027C, strain rpn1, hits give low values 1.01 | locus YHR030C, strain SLT2, hits give low values 1 and 0.996 | locus YHR079C, strain IRE1 (second series), hits give low values 1.02 | locus YHR079C, strain IRE1, hits give low values 1.01 | locus YHR094C, strain hxt1, hits give low values 1.02 | locus YHR129C, strain ARP1, hits give low values 1.01 | locus YHR142W, strain chs7, hits give low values 1.01 | locus YHR200W, strain rpn10, hits give low values 1.01 | locus YIL066C, strain RNR3, hits give low values 1.01 | locus YIL073C, strain SPO22, hits give low values 1.1 | locus YIL125W, strain kgd1, hits give low values 1.02 | locus YIR030C, strain dcg1, hits give low values 1.03 | locus YJL092W, strain hpr5, hits give low values 1.02 | locus YJL095W, strain BCK1 (second series), hits give low values 1.02 | locus YJL095W, strain BCK1, hits give low values 1.04 and 1 | locus YJL115W, strain asf1, hits give low values 1.01 | locus YJL129C, strain trk1, hits give low values 1.04 | locus YJL134W, strain LCB3, hits give low values 1.01 | locus YJL154C, strain vps35, hits give low values 1.03 | locus YJL164C, strain tpk1, hits give low values 1.01 | locus YJL166W, strain qcr8, hits give low values 1.01 | locus YJL168C, strain set2, hits give low values 1.02 | locus YJL187C, strain SWE1 (second series), hits give low values 1.02 | locus YJL187C, strain SWE1, hits give low values 1.01 | locus YJR043C, strain POL32, hits give low values 1.01 | locus YJR066W, strain TOR1, hits give low values 0.923
